Rows were chosen to be rich in hits. Some 0.5% of all compounds tested hit in one or more screens of this group.
Tat transport: E. coli Tat transport inhibition. E. coli MC4100 TorA-mCherry Tat export, fluorescence. inhibition, % at 10 µM. actives 0.036% (n = 340,000). AID 488895;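 active = mean replicate inhibition at least 50% and at least half of replicates individually reaching 50%; inconclusive = only one of the two criteria met; inactive = neither criterion met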;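 also: exported cargo escapes ClpAP degradation while cytoplasmic cargo is degraded and loses fluorescence; 0% = median of neutral control wells and 100% = median of NaSCN control wells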
E coli growth-1: reduces bacterial viability in AddAB counter-screen; E. coli V3065 growth, OD600 absorbance, 18 h; inhibition, % at 11.9 µM; actives 0.27% (n = 330,000); AID 449728;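 active = inhibition above the campaign's mean inhibition across all tested compounds plus 3 SD, cut at about 9.9% in these data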;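 also: uninfected addAB+ strain grown without phage in ampicillin broth; 0% = DMSO wells and 100% = ciprofloxacin 0.95 µg/ml wells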
AddAB inh: less growth of phage-infected E. coli with AddAB; E. coli expressing H. pylori AddAB, absorbance growth; inhibition, % at 11.9 µM; actives 0.29% (n = 330,000); AID 435030; in the data active = inhibition above about 12%;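 also: 0% = vehicle wells of infected cells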
E coli growth-2: blocks Escherichia coli growth. actives 0.21% (n = 330,000). OD600, 23 h; active compounds read low. OD600 absorbance (test concentration not listed);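 active = OD600 absorbance below the run mean of sample wells minus 3.6 SD, in any replicate, cut at about 0.56 in these data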
phage Ecoli inh: E. coli growth loss with phage present. growth absorbance. inhibition, % at 11.9 µM. actives 0.26% (n = 360,000). AID 651602; in the data active = inhibition above about 11%
RecBCD conf: confirmation: growth loss of phage-infected RecBCD+ E. coli (RecBCD inhibitor screen); shares compounds with phage Ecoli inh; E. coli V66 + T4 2- phage, growth OD; inhibition, % at 11.9 µM; actives 45% (n = 890); AID 651982;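 active = mean inhibition over triplicates exceeding the hit threshold derived in the original primary screen, cut at about 11% in these data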
Ecoli viability: bacterial viability inhibition counter-screen for RecBCD. inhibition, % at 11.9 µM. E. coli viability, absorbance (OD) growth. actives 29% (n = 890). AID 651983. shares compounds with phage Ecoli inh; in the data active = inhibition above about 20%;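 also: E. coli strain V66 grown with compound alone and no phage infection; 0% = bacteria with DMSO vehicle only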
AddAB counter: growth loss of phage-infected AddAB E. coli, RecBCD counter-screen | shares compounds with phage Ecoli inh | inhibition, % at 11.9 µM | actives 45% (n = 890) | E. coli expressing H. pylori AddAB + T4 phage, OD growth; gene 2 mutant T4, recBCD-deleted host;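 active = mean inhibition above the solvent-only control wells' mean plus 3 SD, cut at about 22% in these data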;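 also: higher means less bacterial growth from phage killing when AddAB is blocked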
An asterisk follows results filed as active; u = inconclusive; x = no result shown; ! = a repeat was not active.

SMILES	Tat transport	E coli growth-1	AddAB inh	E coli growth-2	phage Ecoli inh	RecBCD conf	Ecoli viability	AddAB counter
O=C(N/N=C/c1cc2c3c(c1O)CCCN3CCC2)c1ccccc1O	-6	x	x	x	25*	10	14	14
CN1CCN(C(=O)N(c2ccccc2)c2ccccc2)CC1	7	0	1	0.7	98*	-3	-2	-1
CSC(=S)N/N=C/c1ccc(Br)cc1	-5	5	5	x	8	x	x	x
O=C(COc1ccccc1Cl)Nc1nnc(S(=O)(=O)N2CCCC2)s1	3	1	1	0.77	36*	-2	-2	-1
O=C(N/N=C/c1ccc(O)cc1O)c1ccc(NC(=O)C2CCCCC2)cc1	-15	29*	24*	x	23*	14*	18	18
Cc1ccc(NC(=O)CCC(=O)N/N=C/c2ccc([N+](=O)[O-])o2)cc1C	1	7	7	x	4	x	x	x
O=[N+]([O-])c1ccc(O)c(C2CCCCC2)c1	-5	x	x	0.19*	12*	7	12	17
Fc1ccc(CNC(=S)Nc2ccc(Cl)cc2)cc1	-2	8	8	0.63	12*	5	7	7
CCOC(=O)c1c[nH]c2c([N+](=O)[O-])cc(OC)cc2c1=O	-2	x	x	0.45*	12*	6	10	44*
Cc1ccc(-c2[nH]c3cc(C(N)=O)ccc3c(=O)c2O)cc1	-9	-4	2	x	3	x	x	x
C[C@@H]1CN(c2c(F)c(F)c3c(=O)c(C(=O)O)cn(C4CC4)c3c2F)C[C@H](C)N1	68*	x	x	0.067*	98*	103*	105*	104*
CCCC(=NNC(=O)CNC(=O)c1ccc(Cl)cc1)c1ccccc1	x	x	x	0.66	x	x	x	x
Cc1nc(N/N=C/c2ccccn2)sc1C	x	18*	20*	x	16*	1	3	16
O=C(c1cccc(C(F)(F)F)c1)N1CCc2c([nH]c3ccccc23)C1C(F)(F)F (stereo unspecified)	15	0	3	0.69	75*	0	-1	2
CCCCn1nnc(NC(=O)c2ccc(-c3ccccc3[N+](=O)[O-])o2)n1	14	-1	3	0.62	4	x	x	x
Nc1nc(N)c2cc(Sc3ccc(Cl)cc3)ccc2n1	x	x	x	x	101*	102*	104*	103*
CC(C)Cc1ccc(CN2CCCC(NC(=O)c3ccnn3C)C2)cc1 (stereo unspecified)	9	-1	0	0.66	1	x	x	x
Cc1ccc(N(CC(=O)NN=Cc2cccs2)S(C)(=O)=O)cc1	x	x	x	0.74	x	x	x	x
Nc1nc(Sc2ccc([N+](=O)[O-])c3nonc23)c2[nH]cnc2n1	-5	x	x	x	39*	44*	51*	68*
CCc1nnc(NS(=O)(=O)c2ccc(N)cc2)s1	8	8	8	0.63	12*	8	5	19
Cc1c(C(=O)NNC(=O)c2ccccc2O)oc2ccccc12	x	x	x	x	13*	6	8	8
O=C(CN(Cc1ccc(F)cc1)C(=O)CNS(=O)(=O)c1ccc(F)cc1)NCC1CCCO1 (stereo unspecified)	-1	1	1	0.68	0	x	x	x
CC(=NN1CC(=O)NC1=O)c1ccc([N+](=O)[O-])o1	3	x	x	0.13*	50*	24*	44*	103*
On1c(-c2ccccc2)nc2ccccc21	0	6	6	0.63	3	x	x	x
CC(=NNc1nc2ccccc2s1)c1ccncn1	1	x	x	x	27*	17*	18	25*
SMILES	Tat transport	E coli growth-1	AddAB inh	E coli growth-2	phage Ecoli inh	RecBCD conf	Ecoli viability	AddAB counter
Oc1c(C(Nc2cccc(C(F)(F)F)c2)c2cccnc2)ccc2cccnc12 (stereo unspecified)	-5	-2	0	0.69	12*	3	4	9
CC(=O)NC(c1ccc(N(C)C)cc1)c1cc(Cl)c2cccnc2c1O (stereo unspecified)	x	x	x	x	19*	7	9	22*
Cn1ccc(=O)c2cc([N+](=O)[O-])ccc21	x	x	x	x	15*	9	11	99*
O=C(COc1c(Br)cc(Br)c2cccnc12)N1CCCCC1	-11	-6	-4	0.7	-5	x	x	x
O=C(NNc1cc(Cl)ccc1Cl)c1cccs1	-9	1	5	0.66	54*	1	0	4
O=c1c2cc(Br)ccc2nc(-c2ccc(Cl)cc2)n1O	-5	-5	-3	0.57	-6	x	x	x
O=C(CSc1nnc(-c2ccccc2)n1Cc1ccccc1)NNC(=O)c1ccccc1O	-5	9	12	0.57	12*	4	4	4
O=c1oc(Nc2cccc(F)c2)nc2ccccc12	-7	1	4	0.67	2	x	x	x
CC(C)(C)C(=O)Nc1ccc(Sc2ccc([N+](=O)[O-])cc2)cc1	10	-1	2	0.72	2	x	x	x
COc1cccc(C=Nn2c(-c3n[nH]c4c3CCC4)n[nH]c2=S)c1O	x	x	x	0.68	x	x	x	x
COc1cc(OC)c(OC)cc1C=NNC(=S)NCCN1CCOCC1	x	x	x	0.71	x	x	x	x
O=C(CN1C(=O)S/C(=C\c2ccc(O)cc2)C1=O)c1ccccc1	-12	0	1	x	3	x	x	x
Oc1cccc2cc(Nc3ccccc3)cnc12	x	x	x	x	23*	16*	19	25*
COc1cccc(/C=N/NC(=O)c2cc(-c3cccn3C)n[nH]2)c1O	-6	4	4	x	12*	6	9	20
CC(=NNc1nc2ccccc2o1)c1ncccn1	-17	x	x	x	30*	29*	36*	20
COc1cc(C=NNC(=O)c2ccc(N(C)S(=O)(=O)c3ccccc3)cc2)cc(OC)c1OC	x	x	x	0.68	x	x	x	x
O=C(CCSc1nc2ccccc2s1)N/N=C/c1c(O)ccc2ccccc12	-6	12*	8	x	17*	7	10	18
COC(=O)Cn1ccnc1[N+](=O)[O-]	x	x	x	x	16*	5	5	90*
Cc1nn(C)c(C(=O)NN=Cc2cccc3ccccc23)c1Cl	x	x	x	0.7	x	x	x	x
Cc1ccc(OCC(=O)Nc2ccc3c(c2)CCC3)c([N+](=O)[O-])n1	-3	1	1	0.69	5	x	x	x
COc1cc(C=NNC(=O)c2ccc(Cn3cc(Br)c([N+](=O)[O-])n3)o2)cc(OC)c1O	x	x	x	0.68	x	x	x	x
O=C1c2ccccc2C2=Nc3ccccc3SC(c3cccc(F)c3)C12 (stereo unspecified)	-33	12*	8	0.59	16*	12*	9	26*
O=[N+]([O-])c1cc(C(F)(F)F)ccc1NN=Cc1cc2ccccc2nc1Cl	x	x	x	0.75	x	x	x	x
N#Cc1ccc(-c2nc3cc(Cl)ccc3c(=O)n2O)cc1	3	-8	-7	0.63	-6	x	x	x
O=[N+]([O-])c1ccc(NC(=S)NCCc2ccc(Cl)cc2)cc1	-19	11*	11	0.58	13*	3	5	9
O=C(OCc1nnc(-c2ccccc2)o1)c1ccc([N+](=O)[O-])o1	-2	3	1	0.66	6	x	x	x
S=C(Nc1ccc(Br)cc1)NC1CCCCC1	0	6	8	0.67	12*	3	5	5
CC(=NNC(=O)C(O)(c1ccccc1)c1ccccc1)c1ccc([N+](=O)[O-])o1	x	x	x	0.71	x	x	x	x
